Compound activity: PubChem BioAssay, several laboratories
Only some compounds are listed: those with a hit (about 22% of all), similar ones and a draw of the others.
CYP2C9 inh: blocks human cytochrome P450 2C9 | P11712 | CYP2C9 Supersomes, luciferin-H conversion, luminescence | inhibition, % at 5 µM | 96,000 compounds, 20% hits;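 active = blocking of liver enzyme CYP2C9 beyond about 50% at 5 µM, limit read from the data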
CYP2C9 activ: increases human cytochrome P450 2C9 activity; P11712; recombinant CYP2C9, luciferin-H conversion, luminescence; stronger effect = higher value; factor 1 = untreated enzyme, 0 = blocked; activation factor at 5 µM; 96,000 compounds, 1.4% hits;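 active = activation factor of 2 or more for CYP2C9 at a 5 µM dose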;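 note: 0 = sulfaphenazole-blocked wells and 1 = vehicle-only wells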
CYP2C19 inh: blocks human cytochrome P450 2C19; 96,000 compounds, 21% hits; CYP2C19 Supersomes, luciferin-H EGE luminescence, 30 min; AID 778; inhibition, % at 5 µM;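 active = CYP2C19 inhibition above a set limit at 5 µM in the primary screen, cut at about 50% in these data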;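 note: plate controls were negative control wells for no effect and 2.5 mM tranylcypromine positive control for full effect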
Target sequence (P33261 whole entry, looked up): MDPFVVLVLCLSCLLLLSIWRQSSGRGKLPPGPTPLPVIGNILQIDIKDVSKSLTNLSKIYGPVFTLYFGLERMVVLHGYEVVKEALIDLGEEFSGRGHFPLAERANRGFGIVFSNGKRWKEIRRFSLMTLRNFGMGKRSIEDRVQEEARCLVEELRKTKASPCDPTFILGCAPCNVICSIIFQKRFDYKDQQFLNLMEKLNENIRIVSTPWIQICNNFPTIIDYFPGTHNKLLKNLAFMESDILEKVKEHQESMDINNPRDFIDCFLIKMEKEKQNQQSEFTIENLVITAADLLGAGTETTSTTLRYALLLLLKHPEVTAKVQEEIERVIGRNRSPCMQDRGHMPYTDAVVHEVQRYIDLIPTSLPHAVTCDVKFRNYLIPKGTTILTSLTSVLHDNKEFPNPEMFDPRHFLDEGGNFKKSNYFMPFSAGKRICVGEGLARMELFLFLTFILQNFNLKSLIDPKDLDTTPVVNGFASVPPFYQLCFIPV
Measles CPE: protection of cells from measles virus; Measles virus-infected cells, CPE protection, absorbance; protection (pct of control), % at 4 µM; 140,000 compounds, 1.5% hits; AID 841; in the data active = protection mostly above about 24%, no sharp cut-off; inactive = mostly below about 26%
CYP2C19 act: cytochrome P450 2C19 (human) activation | P33261 | recombinant CYP2C19, luciferin-H EGE luminescence; stronger effect = higher value; 0 = fully inhibited enzyme, 1 = untreated enzyme | activation factor at 5 µM | 96,000 tested, under 10 active | AID 1025;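 active = activation factor of at least 2 at 5 µM in the primary screen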;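 note: 0 = wells with 2.5 mM tranylcypromine and 1 = vehicle-only wells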
Numbers without * were called inactive; · = no result given.

SMILES	CYP2C9 inh	CYP2C9 activ	CYP2C19 inh	Measles CPE	CYP2C19 act
CCN(CC)S(=O)(=O)c1ccc2c(c1)nc(SCn1nnc3ccccc3c1=O)n2CC	68*	0.3	20	5	0.8
CCCn1c(SCC(=O)c2cc(OC)ccc2OC)nnc1-c1ccco1	46	0.5	97*	8	0
COc1cc(NC(=O)CSc2nnc(-c3ccncc3)n2C2CCCCC2)ccc1NC(=O)c1ccco1	72*	0.3	62*	6	0.4
CCc1cc2cc3c(cc2nc1SCC(=O)Nc1cc(C)on1)OCO3	-23	1.2	-15	3	1.1
O=C(CSc1nc(-c2cccs2)cc(C(F)(F)F)n1)NCc1ccccc1	91*	0.1	60*	1	0.4
CCOC(=O)c1ccc(S(=O)(=O)N2CCN(CC(=O)NC(=O)NC3CCCCC3)CC2)cc1	60*	0.4	16	3	0.8
Cc1cc(S(=O)(=O)N2CCN(c3ncccn3)CC2)ccc1-n1cnnn1	·	·	·	25	·
CCOc1cc(CNc2ccc(N3CCCCC3)cc2)cc(Br)c1OCC(=O)NC(C)(C)C	·	·	·	5	·
COc1ccc(-c2nnn(CC(=O)NCc3ccccc3)n2)cc1OC	·	·	·	9	·
Cc1cccc(N2CCN(C(=O)c3ccc(N4CCCC4=O)cc3)CC2C)c1 (configuration not stated)	29	0.7	56*	7	0.4
COc1ccc(CCNC(=S)Nc2cccc(C)c2)cc1	33	0.7	65*	6	0.4
O=C(Nc1ccc2c(c1)C(=O)N(c1ccccc1)C2=O)C1CCCO1 (configuration not stated)	·	·	·	17	·
CN1CCC(=NNC(=O)c2cn(-c3ccccc3)nc2-c2ccccc2)CC1	·	·	·	7	·
COc1ccc(C2CC(C(F)(F)F)n3nc(C(=O)Nc4ccc5c(c4)OCO5)cc3N2)cc1 (configuration not stated)	38	0.6	11	2	0.9
CCCCNS(=O)(=O)c1ccc(NC(=O)c2c(-c3ccccc3Cl)noc2C)cc1	100*	0	83*	5	0.2
CC1(C)NC(=O)N(CCOCCOc2ccc3ccccc3c2Br)C1=O	-4	1	88*	12	0.1
O=C(Cc1ccccc1)Nc1ccccc1CO	0	1	20	5	0.8
CCCn1c(SCc2nc(-c3cccs3)no2)nnc1-c1ccncc1	30	0.7	56*	13	0.4
CC(C)(C)c1cc(C(=O)N2CCc3ccccc32)ccn1	53*	0.5	72*	13	0.3
CCC(C)C(=O)Nc1nc(C)c(-c2csc(Nc3ccccc3OC)n2)s1 (configuration not stated)	63*	0.4	27	5	0.7
COC(=O)c1ccccc1OCC(=O)N1CCN(c2ccc(F)cc2)CC1	2	1	48	7	0.5
COc1ccc(CCN2C(=S)NC3CC2(C)Oc2ccc([N+](=O)[O-])cc23)cc1OC (configuration not stated)	72*	0.3	0	9	1
C/C(=N\NS(=O)(=O)c1ccccc1)c1cccc(NC(=O)c2cccc(Cl)c2)c1	·	·	·	16	·
O=C(CN1C(=O)C2CC=CCC2C1=O)Nc1ccc(-c2nnc3n2CCCCC3)cc1 (configuration not stated)	10	0.9	5	6	0.9
O=C1CSC(c2cn(-c3ccccc3)nc2-c2cccs2)N1CC1CCCO1 (configuration not stated)	80*	0.2	73*	24	0.3
SMILES	CYP2C9 inh	CYP2C9 activ	CYP2C19 inh	Measles CPE	CYP2C19 act
CSCCC(NC(=O)c1ccco1)C(=O)OC(C)C(=O)NC(=O)NC1CCCCC1 (configuration not stated)	65*	0.3	31	14	0.7
O=C(COc1cc(O)c2c(=O)cc(-c3ccccc3)oc2c1)c1ccccc1	59*	0.4	32	4	0.7
COc1ccc(/C=N/Nc2ccccc2)cc1Cn1nc(C)c([N+](=O)[O-])c1C	50*	0.5	72*	22	0.3
Cc1ccc(S(=O)(=O)N2CCN(S(C)(=O)=O)C2)cc1	11	0.9	21	6	0.8
O=[N+]([O-])c1cccc(C(=Nc2ccc(Cl)cc2)NO)c1	71*	0.3	88*	12	0.1
CC(=O)c1coc2ccc(OCC(=O)O)cc12	·	·	·	2	·
CCOc1ccc(S(=O)(=O)NN)cc1	1	1	16	13	0.8
CCOC(=O)C1CCCN(C(=O)C2CCN(S(=O)(=O)c3cnc[nH]3)CC2)C1 (configuration not stated)	87*	0.1	-2	12	1
Cc1c(NC(=O)/C(C#N)=C/C2CC=CCC2)c(=O)n(-c2ccccc2)n1C (configuration not stated)	-1	1	-12	14	1.1
CCOC(=O)c1c(-c2ccc(Cl)cc2)c(C#N)c(=O)n(N)c1N	-4	1	16	1	0.8
COc1cc(C(=O)OCC(=O)c2cc(C)n(C)c2C)cc(NC(=O)c2ccco2)c1OC	-2	1	-7	53*	1.1
COc1cccc(C2CC(c3ccccc3Cl)n3nnnc3N2)c1 (configuration not stated)	89*	0.1	100*	2	0
O=C(c1cc2n(n1)C(C(F)(F)F)CC(c1ccco1)N2)N1CCN(c2ccccn2)CC1 (configuration not stated)	37	0.6	-8	12	1.1
Cc1cc(Cl)cc(Cl)c1OCCCCN(C)C	·	·	·	17	·
Cc1ccc2c(c1)-c1cc(C)nn1C(c1sccc1C)N2 (configuration not stated)	56*	0.4	79*	8	0.2
COc1cc(C(=O)N2CCC(n3c(C)nc4cc(F)ccc43)CC2)cc(OC)c1OC	·	·	·	7	·
Cc1cc(N2CCN(c3cccc(C(F)(F)F)c3)CC2)n2nc(C)nc2n1	-11	1.1	-5	5	1
COc1ccc(OC(=O)c2cn(C)nc2C(F)(F)F)cc1	4	1	61*	17	0.4
Cc1ccc(NS(=O)(=O)c2ccccc2)c2c1CC(C)(C)O2	-100	2*	66*	5	0.3
CCC(=O)NC(=S)Nc1ccc(NC(=O)c2ccc([N+](=O)[O-])cc2Cl)cc1	·	·	·	8	·
CC(C)(C)NC(=O)C(c1ccco1)N(Cc1ccc(F)cc1)C(=O)c1snc(C(N)=O)c1N (configuration not stated)	56*	0.4	66*	4	0.3
O=C(COC(=O)c1ccc(S(=O)(=O)Nc2ccccc2)cc1)NCCN1C(=O)CSC1=O	81*	0.2	62*	4	0.4
Cc1nn(-c2ccccc2)c(C)c1/C=N/NC(=O)c1cc(-c2ccc(Br)s2)[nH]n1	84*	0.2	77*	3	0.2
Cc1ccc(SCCNC(=S)Nc2cc(C)cc(C)c2)cc1	8	0.9	51*	27	0.5
O=C(Nc1nnc(-c2cccs2)o1)c1cccc(C(F)(F)F)c1	59*	0.4	10	8	0.9
O=C(CSCCO)Nc1ccc(C2CCCCC2)cc1	-8	1.1	10	9	0.9
